Assay [1] has as its target Sphingosine kinase 1 (Homo sapiens) (UniProt Q9NYA1). Conditions: at 1 µM.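 Further: mean SPHK1 inhibition value reported from the GSK PKIS kinase panel screen.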
Assay [2] concerns the target T1, Sphingosine kinase 2 (Homo sapiens) (UniProt Q9NRA0).
T1 sequence (whole entry): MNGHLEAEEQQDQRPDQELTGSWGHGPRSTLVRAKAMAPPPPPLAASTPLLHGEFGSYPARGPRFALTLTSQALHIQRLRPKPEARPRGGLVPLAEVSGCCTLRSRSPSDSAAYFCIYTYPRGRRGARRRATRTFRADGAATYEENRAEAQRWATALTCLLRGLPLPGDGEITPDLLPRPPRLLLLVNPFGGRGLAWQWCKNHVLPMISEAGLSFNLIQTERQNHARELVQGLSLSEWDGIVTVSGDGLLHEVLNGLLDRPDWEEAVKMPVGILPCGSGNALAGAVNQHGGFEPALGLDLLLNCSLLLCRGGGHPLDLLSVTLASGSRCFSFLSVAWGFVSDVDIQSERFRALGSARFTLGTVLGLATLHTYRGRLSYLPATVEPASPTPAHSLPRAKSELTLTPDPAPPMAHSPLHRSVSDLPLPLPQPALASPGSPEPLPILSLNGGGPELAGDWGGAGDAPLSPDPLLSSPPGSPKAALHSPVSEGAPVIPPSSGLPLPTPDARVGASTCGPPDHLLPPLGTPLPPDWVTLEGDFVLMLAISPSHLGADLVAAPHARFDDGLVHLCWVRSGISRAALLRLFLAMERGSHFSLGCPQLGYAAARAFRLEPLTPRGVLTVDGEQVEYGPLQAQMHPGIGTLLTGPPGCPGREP
The following applies: at 0.1 µM.

For assay [3], the target named is T1, Sphingosine kinase 2 (Homo sapiens). The following applies: at 1 µM.
For assay [4], the target named is Casein kinase II subunit alpha (Homo sapiens) (UniProt P68400). Conditions: at 0.1 µM.
Assay [5] has the same target. The following applies: at 1 µM.
For assay [6], the target named is T2, Inhibitor of nuclear factor kappa-B kinase subunit alpha (Homo sapiens) (UniProt O15111).
T2 sequence (whole entry): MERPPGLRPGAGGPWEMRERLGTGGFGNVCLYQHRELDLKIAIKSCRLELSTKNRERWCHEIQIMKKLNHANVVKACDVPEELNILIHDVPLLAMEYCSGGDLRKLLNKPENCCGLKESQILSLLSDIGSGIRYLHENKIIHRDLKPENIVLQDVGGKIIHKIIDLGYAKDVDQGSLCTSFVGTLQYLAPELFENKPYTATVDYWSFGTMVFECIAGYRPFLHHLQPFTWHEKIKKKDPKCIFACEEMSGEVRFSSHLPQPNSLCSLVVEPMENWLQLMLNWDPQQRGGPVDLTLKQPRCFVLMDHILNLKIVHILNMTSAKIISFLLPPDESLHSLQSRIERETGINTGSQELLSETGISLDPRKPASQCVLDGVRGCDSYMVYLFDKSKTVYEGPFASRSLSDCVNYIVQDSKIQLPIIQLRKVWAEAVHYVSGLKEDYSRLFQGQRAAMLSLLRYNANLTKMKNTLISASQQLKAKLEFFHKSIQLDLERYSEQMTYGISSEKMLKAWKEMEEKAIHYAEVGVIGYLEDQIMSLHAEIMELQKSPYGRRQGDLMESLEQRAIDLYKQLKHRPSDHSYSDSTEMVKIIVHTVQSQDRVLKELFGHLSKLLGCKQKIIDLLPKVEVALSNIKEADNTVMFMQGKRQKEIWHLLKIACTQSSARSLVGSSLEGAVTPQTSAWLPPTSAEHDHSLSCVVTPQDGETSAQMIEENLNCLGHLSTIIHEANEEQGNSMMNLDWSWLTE
Conditions: at 0.1 µM.

Assay [7] has as its target T2, Inhibitor of nuclear factor kappa-B kinase subunit alpha (Homo sapiens). The following applies: at 1 µM.
For assay [8], the target named is T3, Inhibitor of nuclear factor kappa-B kinase subunit beta (Homo sapiens) (UniProt O14920).
T3 sequence (whole entry): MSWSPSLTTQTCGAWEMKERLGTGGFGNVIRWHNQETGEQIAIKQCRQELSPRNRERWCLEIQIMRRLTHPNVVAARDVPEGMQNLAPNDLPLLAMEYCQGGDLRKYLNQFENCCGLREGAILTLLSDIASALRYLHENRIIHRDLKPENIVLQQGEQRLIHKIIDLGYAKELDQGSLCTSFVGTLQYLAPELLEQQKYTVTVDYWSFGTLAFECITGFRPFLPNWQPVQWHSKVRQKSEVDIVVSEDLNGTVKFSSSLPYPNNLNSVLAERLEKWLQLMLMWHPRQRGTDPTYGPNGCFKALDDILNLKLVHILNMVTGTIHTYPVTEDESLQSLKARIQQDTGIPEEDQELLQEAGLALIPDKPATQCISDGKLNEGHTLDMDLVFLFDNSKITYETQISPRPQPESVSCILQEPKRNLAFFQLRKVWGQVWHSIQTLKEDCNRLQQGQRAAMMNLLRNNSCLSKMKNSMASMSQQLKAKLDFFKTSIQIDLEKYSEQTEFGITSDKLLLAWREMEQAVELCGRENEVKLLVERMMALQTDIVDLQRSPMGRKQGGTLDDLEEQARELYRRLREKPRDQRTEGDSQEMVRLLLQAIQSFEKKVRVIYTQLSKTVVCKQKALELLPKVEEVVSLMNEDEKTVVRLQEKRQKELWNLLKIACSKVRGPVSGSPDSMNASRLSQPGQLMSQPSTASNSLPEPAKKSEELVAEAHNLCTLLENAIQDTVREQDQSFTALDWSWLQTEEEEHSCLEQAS
The following applies: at 0.1 µM.

The target in assay [9] is T3, Inhibitor of nuclear factor kappa-B kinase subunit beta (Homo sapiens). The following applies: at 1 µM.
The target in assay [10] is T4, Inhibitor of nuclear factor kappa-B kinase subunit epsilon (Homo sapiens) (UniProt Q14164).
T4 sequence (whole entry): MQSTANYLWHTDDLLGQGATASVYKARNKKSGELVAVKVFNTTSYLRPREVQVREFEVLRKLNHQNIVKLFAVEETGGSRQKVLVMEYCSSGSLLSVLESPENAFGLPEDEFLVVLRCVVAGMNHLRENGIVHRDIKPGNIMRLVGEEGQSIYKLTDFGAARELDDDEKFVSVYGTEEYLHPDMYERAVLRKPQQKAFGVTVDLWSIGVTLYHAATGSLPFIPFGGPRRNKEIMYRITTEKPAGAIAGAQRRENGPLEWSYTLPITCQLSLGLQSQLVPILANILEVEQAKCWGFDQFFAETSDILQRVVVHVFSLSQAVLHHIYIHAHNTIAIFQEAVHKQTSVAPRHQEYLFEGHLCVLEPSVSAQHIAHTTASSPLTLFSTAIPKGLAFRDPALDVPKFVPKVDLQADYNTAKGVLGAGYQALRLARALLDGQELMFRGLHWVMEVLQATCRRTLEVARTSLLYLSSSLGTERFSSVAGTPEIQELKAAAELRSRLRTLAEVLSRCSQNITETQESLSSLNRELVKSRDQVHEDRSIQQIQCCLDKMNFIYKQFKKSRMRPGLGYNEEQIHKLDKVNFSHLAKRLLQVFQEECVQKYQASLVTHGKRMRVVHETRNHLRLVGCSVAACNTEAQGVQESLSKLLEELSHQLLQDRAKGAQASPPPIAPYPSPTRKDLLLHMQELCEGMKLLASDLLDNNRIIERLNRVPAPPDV
Conditions: at 0.1 µM.

Assay [11] concerns the target T4, Inhibitor of nuclear factor kappa-B kinase subunit epsilon (Homo sapiens). The following applies: at 1 µM.
For assay [12], the target named is T5, Serine/threonine-protein kinase Nek1 (Homo sapiens) (UniProt Q96PY6).
T5 sequence (whole entry): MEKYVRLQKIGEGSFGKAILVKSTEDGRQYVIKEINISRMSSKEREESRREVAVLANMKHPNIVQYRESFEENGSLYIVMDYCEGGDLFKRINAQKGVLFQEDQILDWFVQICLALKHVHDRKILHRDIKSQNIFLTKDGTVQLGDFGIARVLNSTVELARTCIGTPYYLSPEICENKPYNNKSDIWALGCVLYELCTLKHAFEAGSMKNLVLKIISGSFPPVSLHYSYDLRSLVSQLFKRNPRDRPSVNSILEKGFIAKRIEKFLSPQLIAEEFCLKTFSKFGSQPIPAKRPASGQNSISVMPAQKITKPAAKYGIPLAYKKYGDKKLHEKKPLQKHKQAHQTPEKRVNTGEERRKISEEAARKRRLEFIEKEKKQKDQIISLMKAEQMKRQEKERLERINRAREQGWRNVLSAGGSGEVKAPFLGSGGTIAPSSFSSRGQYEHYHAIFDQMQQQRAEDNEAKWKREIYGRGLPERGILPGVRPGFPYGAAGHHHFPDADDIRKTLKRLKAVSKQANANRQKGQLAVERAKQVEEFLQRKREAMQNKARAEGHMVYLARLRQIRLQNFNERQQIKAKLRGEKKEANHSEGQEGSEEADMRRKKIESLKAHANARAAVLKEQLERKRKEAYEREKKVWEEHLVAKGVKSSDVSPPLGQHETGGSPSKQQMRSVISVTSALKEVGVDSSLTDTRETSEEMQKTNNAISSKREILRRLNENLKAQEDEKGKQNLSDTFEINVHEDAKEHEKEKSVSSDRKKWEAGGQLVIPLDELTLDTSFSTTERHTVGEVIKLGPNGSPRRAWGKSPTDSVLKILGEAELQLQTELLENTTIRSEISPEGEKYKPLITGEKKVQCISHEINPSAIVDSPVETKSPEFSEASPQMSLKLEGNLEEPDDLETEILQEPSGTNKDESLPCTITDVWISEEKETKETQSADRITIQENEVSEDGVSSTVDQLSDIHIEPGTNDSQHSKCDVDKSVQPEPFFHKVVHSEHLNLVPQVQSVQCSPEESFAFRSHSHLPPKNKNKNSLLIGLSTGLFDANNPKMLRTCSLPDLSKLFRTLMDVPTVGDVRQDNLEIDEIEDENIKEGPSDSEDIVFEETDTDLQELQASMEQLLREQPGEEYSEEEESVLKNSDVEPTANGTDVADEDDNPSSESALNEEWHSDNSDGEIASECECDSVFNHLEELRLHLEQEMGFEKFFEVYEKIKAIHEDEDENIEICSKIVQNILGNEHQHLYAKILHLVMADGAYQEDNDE
Conditions: at 0.1 µM.

Assay [13] has as its target T5, Serine/threonine-protein kinase Nek1 (Homo sapiens). The following applies: at 1 µM.
Assay [14] addresses T6, Serine/threonine-protein kinase Nek2 (Homo sapiens) (UniProt P51955).
T6 sequence (whole entry): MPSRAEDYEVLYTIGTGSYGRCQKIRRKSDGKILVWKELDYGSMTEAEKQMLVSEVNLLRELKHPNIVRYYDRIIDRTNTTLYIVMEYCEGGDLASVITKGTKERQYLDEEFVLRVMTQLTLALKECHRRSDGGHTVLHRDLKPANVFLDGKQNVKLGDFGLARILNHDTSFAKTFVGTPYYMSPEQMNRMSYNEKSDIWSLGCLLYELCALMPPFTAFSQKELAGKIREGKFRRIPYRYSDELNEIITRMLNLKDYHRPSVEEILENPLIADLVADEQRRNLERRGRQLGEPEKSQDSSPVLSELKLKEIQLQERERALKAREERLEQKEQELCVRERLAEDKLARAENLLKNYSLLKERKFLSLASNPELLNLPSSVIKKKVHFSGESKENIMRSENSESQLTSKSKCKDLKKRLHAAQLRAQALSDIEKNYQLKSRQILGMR
Conditions: at 0.1 µM.

Assay [15] deals with T6, Serine/threonine-protein kinase Nek2 (Homo sapiens). Conditions: at 1 µM.
Assay [16] concerns the target Serine/threonine-protein kinase Nek6 (Homo sapiens) (UniProt Q9HC98). The following applies: at 0.1 µM.
Assay [17] has the same target. Conditions: at 1 µM.
In assay [18] the target is Serine/threonine-protein kinase Nek7 (Homo sapiens) (UniProt Q8TDX7). Conditions: at 0.1 µM.
Assay [19] has the same target. Conditions: at 1 µM.
For assay [20], the target named is T7, Serine/threonine-protein kinase Nek9 (Homo sapiens) (UniProt Q8TD19).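 Further: reported value is the mean percent inhibition of NEK9.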
T7 sequence (whole entry): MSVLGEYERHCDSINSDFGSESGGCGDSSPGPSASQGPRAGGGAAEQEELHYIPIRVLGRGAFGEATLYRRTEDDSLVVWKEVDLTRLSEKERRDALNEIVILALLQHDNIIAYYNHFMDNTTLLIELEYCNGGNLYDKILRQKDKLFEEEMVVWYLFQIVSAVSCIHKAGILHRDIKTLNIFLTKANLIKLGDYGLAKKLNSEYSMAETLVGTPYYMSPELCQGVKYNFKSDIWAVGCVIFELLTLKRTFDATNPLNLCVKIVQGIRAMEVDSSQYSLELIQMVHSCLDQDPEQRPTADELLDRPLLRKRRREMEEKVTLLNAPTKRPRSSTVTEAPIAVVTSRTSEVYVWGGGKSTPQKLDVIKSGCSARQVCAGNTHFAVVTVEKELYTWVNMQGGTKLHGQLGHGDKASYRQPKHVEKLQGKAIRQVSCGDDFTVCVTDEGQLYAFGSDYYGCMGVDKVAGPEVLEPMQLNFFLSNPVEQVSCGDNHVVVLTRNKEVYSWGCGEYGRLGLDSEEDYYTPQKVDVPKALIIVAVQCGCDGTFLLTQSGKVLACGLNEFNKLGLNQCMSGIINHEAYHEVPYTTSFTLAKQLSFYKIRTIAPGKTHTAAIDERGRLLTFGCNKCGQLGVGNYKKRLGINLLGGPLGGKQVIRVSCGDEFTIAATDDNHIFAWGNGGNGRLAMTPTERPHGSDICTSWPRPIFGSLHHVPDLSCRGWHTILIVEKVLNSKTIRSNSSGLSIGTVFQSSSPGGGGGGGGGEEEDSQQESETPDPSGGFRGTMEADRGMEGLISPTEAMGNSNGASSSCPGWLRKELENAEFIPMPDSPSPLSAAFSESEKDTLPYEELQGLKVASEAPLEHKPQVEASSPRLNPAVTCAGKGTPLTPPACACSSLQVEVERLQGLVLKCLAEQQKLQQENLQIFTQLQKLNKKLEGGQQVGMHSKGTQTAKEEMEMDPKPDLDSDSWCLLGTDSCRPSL
Conditions: at 0.1 µM.

Casein kinase II subunit alpha (Homo sapiens), sequence (P68400 whole entry, looked up): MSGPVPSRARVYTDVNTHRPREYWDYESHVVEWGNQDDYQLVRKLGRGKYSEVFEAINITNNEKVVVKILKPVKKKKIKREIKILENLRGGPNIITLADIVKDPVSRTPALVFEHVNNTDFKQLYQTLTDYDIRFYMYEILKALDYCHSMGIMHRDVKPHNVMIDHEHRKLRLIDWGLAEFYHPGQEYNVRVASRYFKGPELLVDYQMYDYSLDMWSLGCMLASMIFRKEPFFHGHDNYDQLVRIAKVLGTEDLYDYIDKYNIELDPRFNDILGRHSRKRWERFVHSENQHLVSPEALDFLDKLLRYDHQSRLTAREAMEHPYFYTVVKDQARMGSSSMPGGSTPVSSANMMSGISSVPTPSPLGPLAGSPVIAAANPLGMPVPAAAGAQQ
Serine/threonine-protein kinase Nek7 (Homo sapiens), sequence (Q8TDX7 whole entry, looked up): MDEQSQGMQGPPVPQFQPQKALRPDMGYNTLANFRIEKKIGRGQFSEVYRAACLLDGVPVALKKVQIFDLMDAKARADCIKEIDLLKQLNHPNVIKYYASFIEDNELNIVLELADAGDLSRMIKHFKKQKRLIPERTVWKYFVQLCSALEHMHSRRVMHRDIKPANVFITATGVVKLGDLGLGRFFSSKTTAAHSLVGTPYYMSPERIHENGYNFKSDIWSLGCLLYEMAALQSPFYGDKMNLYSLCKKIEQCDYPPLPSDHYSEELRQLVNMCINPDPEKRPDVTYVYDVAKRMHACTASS
Serine/threonine-protein kinase Nek6 (Homo sapiens), sequence (Q9HC98 whole entry): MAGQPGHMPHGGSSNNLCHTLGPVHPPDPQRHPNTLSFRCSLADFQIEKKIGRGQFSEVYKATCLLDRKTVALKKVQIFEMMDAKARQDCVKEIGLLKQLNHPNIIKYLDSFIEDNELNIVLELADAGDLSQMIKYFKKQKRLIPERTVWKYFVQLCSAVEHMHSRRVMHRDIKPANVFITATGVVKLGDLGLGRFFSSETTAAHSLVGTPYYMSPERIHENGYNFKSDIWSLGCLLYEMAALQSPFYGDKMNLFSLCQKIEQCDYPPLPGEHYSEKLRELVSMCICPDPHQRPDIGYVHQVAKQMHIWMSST
Sphingosine kinase 1 (Homo sapiens), sequence (Q9NYA1 whole entry): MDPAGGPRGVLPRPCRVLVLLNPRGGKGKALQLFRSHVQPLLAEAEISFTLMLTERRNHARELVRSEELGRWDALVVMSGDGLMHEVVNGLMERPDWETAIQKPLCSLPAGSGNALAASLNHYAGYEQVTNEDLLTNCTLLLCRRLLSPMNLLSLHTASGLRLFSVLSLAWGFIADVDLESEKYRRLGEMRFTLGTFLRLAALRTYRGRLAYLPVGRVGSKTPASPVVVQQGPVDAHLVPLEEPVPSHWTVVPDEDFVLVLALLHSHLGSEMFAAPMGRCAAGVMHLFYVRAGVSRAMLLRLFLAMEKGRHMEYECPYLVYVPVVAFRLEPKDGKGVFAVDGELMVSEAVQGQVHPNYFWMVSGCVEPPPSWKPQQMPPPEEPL

Broadly, the inhibition is the change of the read-out against control, counted positive when it falls. Regarding `c1ccc(-c2n[nH]cc2-c2ccnc(-c3ccc(OCCn4ccnc4)cc3)c2)nc1`, the inhibition in assay [1] was -1.64%; in assay [2], -0.27%; in assay [3] it was 0.04%; in assay [4] it was 1.26%; in [5], 2.53%; in [6], 4.99%. For the same molecule, the inhibition in assay [7] is 3.64%; in [8], 0.37%; in assay [9] it was -0.43%; in [10], 0.86%; in [11], 2.18%; in assay [12] it was 0.35%. For the same molecule, the inhibition in [13] was found to be 2.46%; in assay [14], 0.51%; in assay [15], 1.73%; in assay [16] it was 0.49%; in assay [17], 4.21%; in [18], 2.27%. The inhibition came out at 2.32% in assay [19] and 2.13% in assay [20].

The values are drawn from ChEMBL document CHEMBL1961873, “Compounds: GSK PKIS; Assays: Nanosyn kinase panel” (2012).
